From PubChem BioAssay (NCI) come the findings set out here.

The structures appear in SMILES notation. This is part of a sample that, as a whole, favours compounds with a hit. Of some 83,000 tested, about 20% had one in any assay.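 Step 1: grow cells in 96-well plates. Step 2: add test compound at a single concentration. Step 3: incubate 48 h. Step 4: record percent growth.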 Unmarked numbers belong to inactive results. Calls of active or inactive are those of the source. How the source made its calls: active means growth percent below 10; inactive means the rest.

Common to all, as to assay: NCI-60 one-dose screen, 48 h (100 = growth as untreated, 0 = no growth, -100 = all killed)
The test system of experiment [1] is EKVX NSCLC. The conditions noted are these: 10 µM unless noted.
Experiment [2] concerns SN12C renal. The conditions noted are these: 10 µM unless noted.
The test system of experiment [3] is UO-31 renal. The conditions noted are these: 10 µM unless noted.
Experiment [4] has as its system TK-10 renal. The conditions noted are these: 10 µM unless noted.
The test system of experiment [5] is ACHN renal. The conditions noted are these: 10 µM unless noted.
For experiment [6], the system named is CAKI-1 renal. To be noted: 10 µM unless noted.
Experiment [7] has as its system A498 renal. The conditions noted are these: 10 µM unless noted.
Experiment [8] relates to CCRF-CEM leukemia. To be noted: 10 µM unless noted.
In experiment [9] the test system is MOLT-4 leukemia. To be noted: 10 µM unless noted.
Experiment [10] relates to SR leukemia. The conditions noted are these: 10 µM unless noted.
The test system of experiment [11] is OVCAR-8 ovarian. The conditions noted are these: 10 µM unless noted.
Experiment [12] concerns OVCAR-5 ovarian. To be noted: 10 µM unless noted.
For experiment [13], the system named is OVCAR-4 ovarian. To be noted: 10 µM unless noted.
The test system of experiment [14] is SK-OV-3 ovarian. The conditions noted are these: 10 µM unless noted.
In experiment [15] the test system is IGROV1 ovarian. To be noted: 10 µM unless noted.
In experiment [16] the test system is OVCAR-3 ovarian. The conditions noted are these: 10 µM unless noted.
The test system of experiment [17] is NCI/ADR-RES ovarian. To be noted: 10 µM unless noted.
For experiment [18], the system named is RPMI-8226 leukemia. The conditions noted are these: 10 µM unless noted.
Experiment [19] concerns HS 578T breast. The conditions noted are these: 10 µM.

For `COc1cc2nccc(Oc3ccc(NC(=O)Nc4cc(C)on4)c(Cl)c3)c2cc1OC`, the growth was 37.6% in [1]; 11.6% in [2]; -15.3% (active) in experiment [3]; -15.8% (active) in experiment [4]; 13.7% in experiment [5]; 2.09% (active) in experiment [6]. The growth in [7] was -35.9% (active); in [8] it was 22.3%; in [9], 7.51% (active); in experiment [10], 4.19% (active); in experiment [11], 15.3%; in experiment [12], 20.2%. Also, the growth in experiment [13] was 31.1%; in experiment [14], -17.3% (active); in experiment [15], 0.0648% (active); in [16], 35.1%; in experiment [17], 10.2%.

Regarding `CCS(=O)(=O)N1CCN(c2ccc(Nc3ncc(C(N)=O)c(NC4CC4)n3)cc2)CC1`, the growth is 91.6% in [1]; 62.8% in [2]; 52.9% in [3]; 87.3% in experiment [4]; 85.1% in [5]; 97.6% in experiment [6]. In addition, the growth in [7] is 95.6%; in experiment [8], 27.6%; in experiment [9], 51.7%; in [10], 48.9%; in experiment [11], 89%; in [12], 86.7%. The growth in [13] is 111%; in experiment [14], 80.7%; in experiment [15], 77.4%; in experiment [16], 90.2%; in experiment [17], 101%.

In the case of `CC1(COc2ccc3c(c2)ncn3-c2ccc3cccc(N4CCC(N)CC4)c3n2)COC1`, the growth in experiment [1] was 34.6%; in experiment [2], 32.4%; in experiment [3] it was -3.3% (active); in experiment [4] it was 32%; in experiment [5], 2.83% (active); in experiment [6], 22.9%. Also, the growth in experiment [7] was 85.1%; in experiment [9], -4.11% (active); in experiment [10] it was -6.81% (active); in [18], 0.988% (active); in experiment [11], 3.53% (active); in [12] it was 10.3%. Besides, the growth in [13] is 29.2%; in experiment [14] it was 54.2%; in experiment [15], 22.7%; in experiment [16] it was 37.2%; in [17], 51.5%.

In the case of `Cc1ccc(C(=O)Nc2ccc(CN3CCN(C)CC3)c(C(F)(F)F)c2)cc1C#Cc1cnc2cccnn12`, the growth in experiment [1] was -84.4% (active); in experiment [2], -92.8% (active); in experiment [3], -93.6% (active); in experiment [4] it was -98.7% (active); in experiment [5] it was -100% (active); in experiment [6], -99.9% (active). Moreover, the growth in experiment [7] was -96.8% (active); in experiment [9] it was -62.3% (active); in experiment [10] it was -28.2% (active); in [18], -45.5% (active); in experiment [11], -95.8% (active); in experiment [12], -81.9% (active). Moreover, the growth in experiment [13] is -76.2% (active); in [14] it was -94% (active); in experiment [15] it was -65.5% (active); in [16], -95.9% (active); in experiment [17], -49.1% (active).

`Cn1ccnc1C(=O)/C=C/c1ccc(CC(=O)Nc2ccc(Br)cc2)cc1`: the growth was 22.6% in experiment [1]; 1.07% (active) in [2]; 22.7% in experiment [3]; 49.5% in experiment [4]; 40.3% in [5]; 34.9% in experiment [6]. In addition, the growth is 11.9% in experiment [8]; 2.44% (active) in experiment [9]; 3.22% (active) in [10]; 8.13% (active) in experiment [18]; 3.98% (active) in experiment [11]; 21.8% in experiment [12]. Moreover, the growth was 43.2% in experiment [13]; 54.6% in experiment [14]; 11.3% in experiment [15]; 11.1% in [16]; 16.3% in [17].

With `COC(=O)[C@H](Cc1ccc(O)cc1)NC(=O)[C@@H](OC)[C@@H]1Cc2cc3cc(OC4CC(OC5CC(O)C(O)C(C)O5)C(O)C(C)O4)c(C)c(O)c3c(O)c2C(=O)[C@H]1OC1CC(OC2CC(OC3CC(C)(O)C(O)C(C)O3)C(O)C(C)O2)C(O)C(C)O1` (stereo not given in full), the growth in experiment [1] is 21.5%; in [2], 13.3%; in experiment [3] it was 18.1%; in experiment [4], 23.5%; in experiment [5], 4.06% (active); in [6] it was 69.5%. Moreover, the growth in experiment [7] is -63.2% (active); in experiment [9], -1.8% (active); in experiment [10], 9.7% (active); in experiment [18], -5.59% (active); in experiment [11], 9.74% (active); in [12], 10.6%. Besides, the growth in experiment [13] was 7.27% (active); in experiment [14], 20.7%; in experiment [15], 31.2%; in experiment [16], 5.52% (active); in experiment [19] it was -9.2% (active); in experiment [17] it was 85.6%.

`CCCCn1c(C)nc2ccc(Nc3nc(N4CCN(C)CC4)nc4nc[nH]c34)cc21`: the growth was 96.9% in experiment [1]; 87.3% in experiment [2]; 83.7% in experiment [3]; 104% in [4]; 106% in experiment [5]; 99.8% in [6]. The growth was 71.7% in [7]; 87.1% in experiment [9]; 84% in experiment [10]; 88.2% in [18]; 91.8% in experiment [11]; 95.6% in experiment [12]. For the same molecule, the growth in experiment [13] is 97.8%; in experiment [14], 104%; in experiment [15], 94.1%; in experiment [16], 99.2%; in experiment [19], 86.8%.

Regarding `CC(=O)C1=C(C)NC(SCc2nnc(-c3ccc(C)cc3)o2)=NC1c1ccc(F)cc1` (stereo not given), the growth in experiment [1] is 107%; in experiment [2], 93.1%; in experiment [3], 83.6%; in [4] it was 85.6%; in experiment [5] it was 92%; in experiment [6] it was 88%. Also, the growth in [8] is 88.1%; in experiment [9], 94.1%; in experiment [10], 80.9%; in [18], 83.7%; in experiment [11] it was 97%; in experiment [12] it was 89.6%. Moreover, the growth in experiment [13] was 108%; in experiment [14], 108%; in [15] it was 89%; in [16] it was 105%; in [19], 112%; in experiment [17], 98.2%.

`O=C(CNc1nnc(-c2ccc(Cl)cc2)o1)Nc1ccc(-c2nc3ccccc3s2)cc1`: the growth in experiment [1] was 104%; in experiment [2], 94.5%; in experiment [3], 73.3%; in experiment [4] it was 91.7%; in experiment [5] it was 112%; in [6], 100%. Also, the growth in experiment [8] was 53.3%; in experiment [9], 33.2%; in experiment [10], 71.8%; in [18], 95.4%; in [11], 103%; in [12] it was 116%. For the same molecule, the growth was 103% in [13]; 117% in [14]; 94.1% in [15]; 97.7% in experiment [16]; 96.9% in experiment [19].
